ROS inducer – inducers of reactive oxygen species in cancer cells. ROS induction (% of piperlongumine), % at 10 µM. U2OS ROS induction, H2DCF-DA fluorescence. 46,000 tested, 2% active. AID 624156; in the data active means ROS induction above about 79%, passing the limit was not always enough;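 further: 0% = DMSO vehicle median and 100% = reference compound median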
* marks the source's active call; other numbers are inactive results. Many of the other results were omitted from the sample, so hits are more common in it than they were.

SMILES	ROS inducer
COc1ccc([Si](C)(C)[C@H]2[C@H](CCO)O[C@@]3(C(=O)N(Cc4ccc(N5CCCCC5=O)cc4)c4ccccc43)[C@@H]2C)cc1	73.7
C[C@@H]1CN([C@H](C)CO)C(=O)Cc2cc(NS(C)(=O)=O)ccc2O[C@@H]1CN(C)Cc1ccccc1	-9.0
CN1CCN(c2ccc(CNC(=O)c3cccnc3Oc3ccc(Cl)cc3)cc2)CC1	-5.6
C[C@@H]1CN([C@H](C)CO)C(=O)Cc2cc(NC(=O)Cc3cn(C)c4ccccc34)ccc2O[C@H]1CN(C)Cc1ccc(Oc2ccccc2)cc1	15.5
Cc1cc(C(=O)Nc2cccc3c2O[C@@H](CN(C)Cc2ccc(Oc4ccccc4)cc2)[C@@H](C)CN([C@H](C)CO)C3=O)n(C)n1	43.6
CCOC(=O)CN1C(=O)S/C(=C\c2ccc(C(=O)O)cc2)C1=O	1.4
CC(C)NC(=O)N(C)C[C@@H]1Oc2ccc(NC(=O)Nc3ccccc3)cc2CC(=O)N([C@H](C)CO)C[C@H]1C	2.4
Cc1noc(C)c1S(=O)(=O)Nc1cccc2c1O[C@@H](CN(C)S(=O)(=O)c1ccc(Cl)cc1)[C@@H](C)CN([C@@H](C)CO)C2=O	5.8
Cc1noc(C)c1NC(=O)Nc1ccc2c(c1)CC(=O)N([C@H](C)CO)C[C@H](C)[C@H](CN(C)S(=O)(=O)c1cccs1)O2	18.4
COc1ccc([Si](C)(C)[C@@H]2[C@@H](CCn3cc([C@H](O)c4ccccc4)nn3)O[C@]3(C(=O)N(Cc4cccc(N5CCC5=O)c4)c4ccccc43)[C@H]2C)cc1	53.8
COc1cccc(N(CC(=O)Nc2ccc(I)cc2C)S(C)(=O)=O)c1	0.5
CCCc1c(C(=O)NCc2ccc3c(c2)OCO3)cnn1-c1ccccc1	4.3
Cc1ccc(-n2c(SCC(=O)C(C)(C)C)nnc2-c2ccncc2)cc1	-6.2
COc1ccc(/C=C2\SC(=N)N(c3ccc(OC)cc3)C2=O)cc1	0.4
COc1ccc2nc3[nH]nc(NC(=O)Cc4ccccc4OC)c3cc2c1	-4.0
COc1cc(C(=O)Nc2c(C(=O)c3ccccc3)oc3ccccc23)cc(OC)c1OC	10.3
C=C1C(=O)O[C@@H]2[C@H]3C(CO[C@@H]4O[C@H](CO)[C@@H](O)[C@H](O)[C@H]4O)=CC(=O)C3=C(C)CC[C@@H]12	-8.8
COc1ccc(NC(=O)N(C)C[C@H]2Oc3c(cccc3N(C)C)C(=O)N([C@H](C)CO)C[C@@H]2C)cc1	79.4*
Cc1nn2c3c(cnc2c1-c1ccccc1)C(=O)CC(C)(C)C3	26.3
C=CCNC(=O)COc1ccc(C(C)C)cc1	26.9
COc1ccccc1C(=O)Nc1ccc(C)cc1C	6.6
O=C1Nc2ccc(Br)cc2/C1=C/c1cc2c([nH]1)CCCC2	43.3
COC(=O)COc1ccc2c(=O)c(Oc3ccc(OC)cc3)coc2c1	22.2
Cc1ccc(NC(=O)Cn2nc(C)c([N+](=O)[O-])c2C)cc1C	169.0*
NC(=O)c1ccc(C(=O)c2ccccc2)cc1	-10.1
SMILES	ROS inducer
C[C@@H]1CN([C@H](C)CO)C(=O)Cc2cc(NC(=O)Cn3cnnn3)ccc2O[C@@H]1CN(C)Cc1ccc(C(F)(F)F)cc1	86.8*
C[C@H]1CN([C@@H](C)CO)C(=O)c2cc(NC(=O)CCC(F)(F)F)ccc2O[C@@H]1CN(C)Cc1ccc(-c2ccccc2)cc1	81.8*
COc1ccc(-c2coc3cc(O)ccc3c2=O)c(OC)c1	-0.3
CCOC(=O)c1ccc2c(c1)sc1nc(-c3ccc(C)cc3C)cn12	8.8
Cc1ccc(-n2ncc3c2ncn2nc(Cc4ccccc4)nc32)cc1	7.3
CC1Cc2ccccc2N1S(=O)(=O)c1cc(Br)cnc1N (stereo not given)	9.2
CCOc1ccc(NC(=S)N2CCn3cccc3C2c2ccc(OC)cc2)cc1 (stereo not given)	9.0
C[C@H](CO)N1C[C@H](C)[C@H](CN(C)S(=O)(=O)c2ccc(F)cc2)Oc2ccc(NC(=O)Nc3ccc(F)cc3)cc2CC1=O	-3.8
CCOC(=O)c1c(NC(=O)c2nc3nc(C)cc(C(F)F)n3n2)sc2c1CCCC2	165.5*
C[C@H](CO)N1C[C@H](C)[C@@H](CN(C)Cc2ccc(-c3ccccc3)cc2)Oc2c(NC(=O)c3cnccn3)cccc2C1=O	45.4
O=c1[nH]c(CSc2nnc(-c3ccccc3)n2C2CCCCC2)nc2ccccc12	2.6

Assay outcomes: PubChem BioAssay, Broad Institute
